Assay [1] can be described thus: qHTS drug screen for cell cycle checkpoint inhibitors in PARPi-resistant BRCA-mutant ovarian cancer cell lines. (AID 1963452; calls by dose curve). Conditions: PEO1/OlaR viability, CellTiter-Glo luminescence, 96 h, stronger effect = lower value. Put shortly: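 PEO1, PEO4 and PEO1/OlaR ovarian cancer cells, 600 per well, exposed 96 h at 37C to a dilution series. Viability read by CellTiter-Glo luminescence, normalized to DMSO and empty wells; activity summarized as Z-AUC.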
Background: In qHTS, concentration-response curves come from the screen itself.

A short description of assay [2]: qHTS for identification of novel therapeutic agents for treatment of microphthalmiaassociated transcription factor (MiT) renal cell carcinoma (RCC) (AID 1963991; calls by dose curve; note: potency is the fitted concentration of half-maximal effect). As to conditions: CellTiter-Glo, 48 h; for Potency: active = Z-AUC below -0.8 in all three lines; for z-score: stronger effect = lower value. Put shortly:
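Three TFE3-fusion RCC lines (UOK109, UOK124, UOK145), 500 cells/well in complete medium, were treated with MIPE 4.0 compounds for 48 hours at 37 C. Viability was by CellTiter-Glo luminescence, normalized to DMSO (100%) and empty wells (0%); curves fitted over 11 concentrations.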

Assay [3] in a line: qHTS profiling for inhibitors of Plasmodium falciparum proliferation (AID 504749).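 For activity, negative = inhibition: 0% = DMSO vehicle and full inhibition = artemisinin control.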 Note: nearly all actives have a fitted effect of over 60% in size. Note: potency is the fitted concentration of half-maximal effect. Conditions: P. falciparum in erythrocytes, SYBR Green DNA, 72 h. Put shortly: (§1)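 P. falciparum-infected erythrocytes (0.3% parasitemia, 2.5% hematocrit final) were exposed to compounds for 72 h at 37 C in 5% CO2, then lysed with SYBR Green buffer overnight at room temperature; parasite DNA fluorescence was normalized to artemisinin and DMSO controls.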

The test system of a further assay is 3D7. Described as above. Conditions: P. falciparum in erythrocytes, SYBR Green DNA, 72 h; series mostly up to 28.7 µM. Put shortly:
as §1

Another assay concerns AA1029. The assay is described as above. Conditions: P. falciparum in erythrocytes, SYBR Green DNA, 72 h; series mostly up to 28.7 µM. Put shortly:
as §1

Another assay deals with AS120. Described as above. As to conditions: P. falciparum in erythrocytes, SYBR Green DNA, 72 h; series mostly up to 28.7 µM. Put shortly:
as §1

The subject of the next assay is ATS189. Described as above. As to conditions: P. falciparum in erythrocytes, SYBR Green DNA, 72 h; series mostly up to 28.7 µM. Put shortly:
as §1

A further assay relates to ATS95. Described as above. Conditions: P. falciparum in erythrocytes, SYBR Green DNA, 72 h; series mostly up to 28.7 µM. Put shortly: as §1
The next assay has as its system C2A. The assay is described as above. Conditions: P. falciparum in erythrocytes, SYBR Green DNA, 72 h; series mostly up to 28.7 µM. Put shortly: as §1
In another assay the test system is 7G8. Described as above. As to conditions: P. falciparum in erythrocytes, SYBR Green DNA, 72 h; series mostly up to 28.7 µM. Put shortly: as §1
Setting [4] is: measured here: PEO1 parental Z-AUC.
Where [5] appears, read: TFE3-RCC UOK109 viability, measured here: UOK109 Z-AUC.
[6] abbreviates: TFE3-RCC viability, measured here: UOK124 Z-AUC.
The mark [7] stands for this setting: TFE3-RCC viability, measured here: UOK145 Z-AUC.
Setting [8] is: at 28.7 µM (top of the series), parasite line A.
Where [9] appears, read: at 28.7 µM (top of the series), parasite line B.

Results filed as inconclusive are left out. Activity calls are given as the source filed them. Unless noted, calls come from the whole dose curve; as a rule, active = well fitted inhibition curve with a large enough effect; inconclusive = small, poorly fitted or top-dose-only effect; inactive = flat fitted curve, though single readings scatter.

For `CN(C)CCN(C)C(=O)c1ccc(NC(=O)Nc2ccc(-c3nc(N4CCOCC4)c4ccn(CC(F)(F)F)c4n3)cc2)cc1`, the Z-AUC in [1] was -1.1 (inactive); in assay [1] (setting [4]) it was -1.35; in assay [1] (measured here: PEO4 Z-AUC), -1.82. For the same molecule, the Potency in assay [2] (TFE3-RCC UOK109 viability) was 1320 nM (active). Moreover, the values for the z-score in [2] (setting [5]), in [2] (setting [6]) and in assay [2] (setting [7]) were -2.71, -3.06 and -1.67, respectively.
With `C=C1c2cccc(O)c2C(O)=C2C(=O)[C@@]3(O)C(O)=C(C(N)=O)C(=O)[C@@H](N(C)C)[C@@H]3[C@@H](O)[C@H]12`, the Z-AUC in assay [1] is -0.114 (inactive); in assay [1] (setting [4]), -0.453; in [1] (measured here: PEO4 Z-AUC) it was -0.502. In addition, the values for the z-score in [2] (setting [5]), in assay [2] (setting [6]) and in [2] (setting [7]) were 1.5, 0.336 and 0.104, respectively. Moreover, the activity, negative = inhibition is -22.9% (inactive) in assay [3] (at 12.8 µM (top of the series), parasite line A) and -19.4% (inactive) in assay [3] (at 12.8 µM (top of the series), parasite line B). Moreover, the Potency entry in the assay with 3D7, with AA1029, in the assay on AS120, in the assay on ATS189, in the assay on ATS95 and in the assay with C2A was “inactive” in each case.
For the molecule `c1ccc(CNc2nc(N3CCOc4ccccc43)nc3c2CCCC3)cc1`, the Z-AUC in assay [1] is 0.483 (inactive); in assay [1] (setting [4]), 0.277; in [1] (measured here: PEO4 Z-AUC), 1.17. The figures for the z-score in assay [2] (setting [5]), in assay [2] (setting [6]) and in assay [2] (setting [7]) were 0.901, 0.197 and 0.631, respectively.
As for `CC1(C)[C@H]2CC[C@]3(C)[C@@H](C(=O)C=C4[C@@H]5C[C@@](C)(C(=O)O)CC[C@]5(C)CC[C@]43C)[C@@]2(C)CC[C@@H]1O`, the z-score in assay [2] (setting [5]) was determined as 0.727; in assay [2] (setting [6]), 0.724; in assay [2] (setting [7]), 0.985.
Taken in the same sequence, the figures for `CC=C1C2C=C(C)CC1(N)c1ccc(=O)[nH]c1C2` (centres undefined) were 0.936, 0.297 and 1.2.
On the same counts, the results for `CO[C@H]1C=CO[C@@]2(C)Oc3c(C)c(O)c4c(O)c(c(C=NN5CCN(C)CC5)c(O)c4c3C2=O)NC(=O)C(C)=CC=C[C@H](C)[C@H](O)[C@@H](C)[C@@H](O)[C@@H](C)[C@H](OC(C)=O)[C@H]1C` are 2.16, 2 and 1.3.
On the same counts, the results for `COc1ccc2c(c1)CC[C@H]1[C@@H]2CC[C@]2(C)[C@@H](NCCCCCCN3C(=O)C=CC3=O)CC[C@H]12` are 1.13, 0.647 and 0.661.
In the case of `CO[C@H]1/C=C\O[C@@]2(C)Oc3c(C)c(O)c4c(O)c(c(C=NN5CCN(C6CCCC6)CC5)c(O)c4c3C2=O)NC(=O)C(C)=CC=C[C@H](C)[C@H](O)[C@@H](C)[C@@H](O)[C@@H](C)[C@H](OC(C)=O)[C@H]1C`, the Potency in [2] (TFE3-RCC UOK109 viability) is 105 nM (active). Moreover, the z-score is -1.72 in assay [2] (setting [5]), -2.38 in assay [2] (setting [6]) and -2.93 in assay [2] (setting [7]).
With `CCCCC[C@H](O)C=C[C@H]1[C@H](O)CC(=O)[C@H]1CCCCCCC(=O)O`, the results for the z-score in assay [2] (setting [5]), in assay [2] (setting [6]) and in assay [2] (setting [7]) were 1.1, 0.386 and 1.28, respectively.
Taken in the same sequence, the figures for `CN[C@H]1[C@@H](O[C@@H]2[C@H](O[C@@H]3[C@@H](O)[C@@H](O)[C@@H](N=C(N)N)[C@@H](O)[C@@H]3N=C(N)N)O[C@H](C)[C@@]2(O)C=O)O[C@@H](CO)[C@@H](O)[C@H]1O` were 2.74, 1.27 and 2.73.
Consider `CC(C)CN(C[C@@H](O)[C@H](Cc1ccccc1)NC(=O)O[C@H]1CO[C@H]2OCC[C@H]21)S(=O)(=O)c1ccc(N)cc1`, for which the activity, negative = inhibition in [3] (setting [8]) is 1% (inactive); in assay [3] (setting [9]) it was -15.6% (inactive). The Potency result with 3D7, in the assay with AA1029, in the assay with AS120, in the assay with ATS189, in the assay on ATS95 and in the assay with C2A was “inactive” throughout. The Potency in the assay with 7G8 was 12600 nM (active).
On to `CC[C@]1(O)C[C@H]2CN(CCC3=c4ccccc4=N[C]3[C@@](C(=O)OC)(c3cc4c(cc3OC)N(C)[C@H]3[C@@](O)(C(N)=O)[C@H](O)[C@]5(CC)C=CCN6CC[C@]43[C@@H]65)C2)C1`, for which the Potency in assay [2] (TFE3-RCC UOK109 viability) was 332 nM (active). Also, the z-score in [2] (setting [5]) is -0.8; in assay [2] (setting [6]) it was -1.02; in assay [2] (setting [7]), -0.904.
On to `CN(C)c1nc(Cc2ccc(NC(=O)c3ccc(C(F)(F)F)cc3)cc2)nc(N(C)C)c1CC(=O)O`, for which the z-score in [2] (setting [5]) stood at 0.568; in assay [2] (setting [6]) it was 0.491; in assay [2] (setting [7]), 0.741.
Taken in the same sequence, the figures for `CCNC(=O)CCCC=CC[C@@H]1[C@H](C=CC(O)CCc2ccccc2)[C@@H](O)C[C@@H]1O` (some centres undefined) were 1.02, 0.311 and 1.41.
Regarding `CN1CC(=O)N2C(Cc3c([nH]c4ccccc34)[C@H]2c2ccc3c(c2)OCO3)C1=O` (some centres undefined), the activity, negative = inhibition is 3.25% (inactive) in assay [3] (setting [8]) and 5.31% (inactive) in [3] (setting [9]). Also, the Potency result in the assay with 3D7, in the assay with AA1029, in the assay on AS120, with ATS189, in the assay on ATS95 and in the assay with C2A was “inactive” throughout. Besides, in the assay on 7G8, the Potency is 10000 nM (active).
`C[C@]12CCC3=C4CCC(=O)C=C4CC[C@@H]3[C@H]1CC[C@@]2(O)CC#N`: the z-score in assay [2] (setting [5]) is 0.693; in [2] (setting [6]), 0.709; in assay [2] (setting [7]), -0.023.
As to `O=C1C(CCC(O)c2ccc(F)cc2)C(c2ccc(O)cc2)N1c1ccc(F)cc1` (centres undefined), the activity, negative = inhibition in assay [3] (setting [8]) is 3.97% (inactive); in assay [3] (setting [9]), 8.1% (inactive). The Potency result with 3D7, in the assay on 7G8, in the assay on AA1029, in the assay on AS120, with ATS189 and with ATS95 was “inactive” throughout. Besides, in the assay on C2A, the Potency entry is “inactive”.
In the case of `CC[C@H](C)C(=O)O[C@H]1C[C@H](O)C=C2C=C[C@H](C)[C@H](CC[C@@H](O)C[C@@H](O)CC(=O)O)[C@H]21`, the results for the z-score in assay [2] (setting [5]), in assay [2] (setting [6]) and in assay [2] (setting [7]) were 0.594, 0.809 and 0.248, respectively.
Taken in the same sequence, the figures for `CC1(C)OC2CC3C4CC(F)C5=CC(=O)C=CC5(C)C4C(O)CC3(C)[C@]2(C(=O)CO)O1` (some centres undefined) were 0.56, 1.01 and -1.73.
As for `CCNC(=O)[C@H]1O[C@@H](n2cnc3c(N)nc(NCCc4ccc(CCC(=O)O)cc4)nc32)[C@H](O)[C@H]1O`, the z-score in [2] (setting [5]) turned out to be 0.882; in assay [2] (setting [6]), 0.527; in [2] (setting [7]) it was 0.68.
For the molecule `COc1cc(CNC(=O)CCCCC=CC(C)C)ccc1O`, the z-score was found to be 0.273 in [2] (setting [5]), 0.406 in assay [2] (setting [6]) and 0.0429 in assay [2] (setting [7]).
Taken in the same sequence, the figures for `C=CC[N+]1([C@H]2C[C@H]3[C@@H]4CC[C@H]5C[C@H](O)[C@@H](N6CCOCC6)C[C@]5(C)[C@@H]4CC[C@]3(C)[C@H]2OC(C)=O)CCCC1` were 0.798, 0.675 and 0.368.
On the same counts, the results for `O=c1[nH]c(=O)n([C@H]2C[C@@H](O)[C@@H](CO)O2)cc1I` are 0.108, 0.166 and 0.313.
Turning to `C[C@@H]1O[C@@H](O[C@H]2CC[C@@]3(C)[C@H](CC[C@@H]4[C@H]3C[C@@H](O)[C@]3(C)[C@@H](C5=CC(=O)OC5)CC[C@]43O)C2)C[C@H](O)[C@@H]1O[C@H]1C[C@H](O)[C@H](O[C@H]2C[C@H](O)[C@@H](O)[C@@H](C)O2)[C@H](C)O1` (stereo in doubt), in [2] (TFE3-RCC UOK109 viability), the Potency is 215 nM (active). In addition, the values for the z-score in [2] (setting [5]), in assay [2] (setting [6]) and in assay [2] (setting [7]) were -2.46, -1.68 and -0.987, respectively.
Taken in the same sequence, the figures for `FC(F)(F)c1ccc(C=Cc2nc(COc3ccc(CCCCn4ccnn4)cc3)co2)cc1` were 2.96 nM (active), -2.19, -1.14 and -1.58.
In the case of `CCC=CC[C@H]1C(=O)CC[C@@H]1CC(=O)OC`, the z-score in assay [2] (setting [5]) was -0.107; in assay [2] (setting [6]) it was 0.558; in [2] (setting [7]), 0.356.
Taken in the same sequence, the figures for `CC(=O)OCC(=O)[C@@]12OC(C)(C)O[C@H]1C[C@H]1[C@@H]3C[C@H](F)C4=CC(=O)C=C[C@]4(C)[C@@]3(F)[C@@H](O)C[C@@]12C` were 0.123, 0.68 and 0.0965.
Consider `CNC1[C@H](O)C(O[C@@H]2C(O)C(O[C@H]3O[C@H]([C@@H](C)NC)CC[C@H]3N)[C@@H](N)C[C@H]2N)OC[C@]1(C)O` (some centres undefined), for which the z-score in assay [2] (setting [5]) turned out to be 0.654; in assay [2] (setting [6]) it was 0.386; in [2] (setting [7]), 0.886.

Source of the values: PubChem BioAssay (NCATS).
